PubChem BioAssay AID1421 (Emory University Molecular Libraries Screening Center, 2008)
In all, about 1,300 compounds went through this assay and about 140 (11%) were called active. A selection follows. Results with a measured potency or affinity are listed apart. Values without a mark were called inactive. No rule for the calls is given here.

molecular target: Prostaglandin E2 receptor EP2 subtype (Homo sapiens) (UniProt P43116); test: compounds shifting PGE2 potency at EP2 – cell-based, human EP2, PGE2 EC50 shift, dose response (AID 1421); conditions: EP2-expressing cells, PGE2 EC50 shift by compound; at 20 µM
Sequence (P43116 whole entry, looked up): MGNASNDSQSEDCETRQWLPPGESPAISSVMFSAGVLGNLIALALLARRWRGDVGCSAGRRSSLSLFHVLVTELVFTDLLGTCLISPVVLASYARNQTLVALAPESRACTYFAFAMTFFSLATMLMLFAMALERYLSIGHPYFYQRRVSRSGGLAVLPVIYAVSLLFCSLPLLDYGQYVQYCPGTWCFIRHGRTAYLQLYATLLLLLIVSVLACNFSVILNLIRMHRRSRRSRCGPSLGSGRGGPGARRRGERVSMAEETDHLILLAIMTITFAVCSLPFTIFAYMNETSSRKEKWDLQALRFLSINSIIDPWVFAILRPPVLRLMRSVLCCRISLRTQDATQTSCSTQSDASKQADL

| Compound | PGE2 EC50 with compound [nM] |
| --- | --- |
| Cc1cc(O)c(C=O)c2c1C(=O)Oc1c(C)c(O)c3c(c1O2)C(O)OC3=O (stereo unspecified) | 0.42 |
| O=C(NNc1ccc([N+](=O)[O-])cc1[N+](=O)[O-])C1C2CCCCC21 (stereo unspecified) | 1.49 |
| CCOC(=O)C1=C(C)N(C)C(C)=C(C(=O)OCC)C1c1ccsc1 | 0.71 |
| O=C(Oc1ccc(-c2nccc(-c3ccccn3)n2)cc1)c1cccc(C(F)(F)F)c1 | 1.38 |
| FC(F)(F)c1cccc(-c2cc3ccccc3nc2N2CCCC2)c1 | 0.54 |
| CCCCOc1cc(C)nc(NCc2ccccc2)n1 | 0.31 |
| COc1cnc(SCc2c(Cl)cccc2Cl)nc1Cl | 0.18 |
| COC(=O)CSc1nc2c(c(C3CC=CCC3)c1C#N)CCC2 (stereo unspecified) | 0.61 |
| Cn1c(=O)c2c(nc(CN3CCN(c4ccccc4)CC3)n2Cc2c(F)cccc2Cl)n(C)c1=O | 0.37 |
| CCn1c(=NC(=O)c2ccc(S(=O)(=O)N3CCOCC3)cc2)sc2cccc(OC)c21 | 1.76 |
| Cn1c(=O)c2c(nc(SCC(=O)N3CCc4ccccc4C3)n2C)n(C)c1=O | 0.76 |
| COc1cc2ccccc2cc1C(=O)NC(=S)Nc1cc(C(=O)O)ccc1C | 58.1 |
| COc1cccc(N=c2oc3c(C)ncc(CO)c3cc2C(=O)Nc2ccccc2OC)c1 | 0.96 |
| Cc1cc2cc3c(cc2nc1SCC(=O)OC(C)C)OCO3 | 0.21 |
| Cc1cc(SCC(=O)c2ccccc2)nc2ccccc12 | 1.19 |
| C=CCSc1nc(N(CC)CC)c2sccc2n1 | 0.61 |
| Cc1cccc(Cn2c(=O)n(Cc3ccco3)c(=O)c3ccccc32)c1 | 0.31 |
| O=c1c2ccccc2n(Cc2ccc(Cl)cc2)c(=O)n1Cc1ccco1 | 0.38 |
| CCOC(=O)c1sc2nccc(N(C)C)c2c1N=CNOCc1ccccc1 | 0.21 |
| c1ccn(-c2ncnc3sc4c(c23)CCCC4)c1 | 0.38 |
| CSc1nnc2c3ccccc3c3ccccc3c2n1 | 0.24 |

| Compound | PGE2 EC50 with compound [nM] |
| --- | --- |
| Fc1ccccc1Nc1nc2c(s1)CCc1ccccc1-2 | 0.26 |
| C=C[C@@](C)(O)CCC1C(=C)C[C@H](O)C2C(C)(C)CCCC12C (stereo partly specified) | 0.59 |
| CCOC(=O)CSc1nc(Cc2ccccc2)nc2ccccc12 | 0.35 |
| COC(=O)CSc1nc(Cc2ccccc2)nc2ccccc12 | 0.17 |
| CCN(Cc1cc(Cl)cc(C)c1O)Cc1c(O)ccc2ccccc12 | 0.73 |
| Cc1ccc(-c2cccc(C(=O)NCc3ccccc3)n2)c2ccccc12 | 0.42 |
| COC(=O)c1c(C)nc2ccccc2c1-c1ccccc1 | 0.22 |
| CCCn1c(C)nc2c(c1=O)c1nc3ccccc3nc1n2CCC1=CCCCC1 | 0.36 |
| O=C(Nc1cccc(Cl)c1N1CCCCC1)c1ccc2c(c1)OCCO2 | 0.26 |
| CCCCOc1ccccc1NC(=O)c1scc2c1OCCO2 | 0.31 |
| CCOC(=O)c1c(NC(=O)CSc2nnnn2CC)sc(C)c1C | 0.73 |
| O=C(Nc1ccccc1)c1nn(-c2cccc(C(F)(F)F)c2)ccc1=O | 0.1 |
| O=C(Cc1ccccc1)Nc1ccccc1N1CCN(c2ccccc2)CC1 | 0.28 |
| O=C(COc1ccccc1)Nc1ccccc1N1CCN(c2ccccc2)CC1 | 0.2 |
| CN(C)c1ncc(S(=O)(=O)c2ccccc2)c(-c2ccccc2Cl)n1 | 0.23 |
| O=C(CSc1nc2ccccc2o1)Nc1ccccc1N1CCCCCC1 | 0.53 |
| O=C(c1ccccc1O)N1N=C(c2ccccc2)CC1(O)C(F)(F)F (stereo unspecified) | 0.51 |
| NC(=O)c1sc2nc(N3CCCCC3)c3c(c2c1N)CCCC3 | 0.08 |
| N#Cc1sc2nc(N3CCCCC3)c3c(c2c1N)CCCC3 | 0.26 |
| Cc1ccc(S(=O)(=O)n2c3ccc(Cl)cc3c3nc(C)sc32)cc1 | 0.13 |
| Cc1cccc(C)c1OCc1nnc(SCC(=O)Nc2nccs2)n1-c1ccccc1 | 0.57 |

| Compound | PGE2 EC50 with compound [nM] |
| --- | --- |
| CC(=O)c1ccc2c(c1)c1ccccc1n2CC(C)C | 0.19 |
| Cc1cc([N+](=O)[O-])c(C)c(Br)c1C | 0.91 |
| O=C(O)c1nc2nc(Cl)c(Cl)nc2[nH]1 | 0.87 |
| CC1CCN(c2ccccc2NC(=O)c2ccc(F)cc2)CC1 | 0.3 |
| O=C(Nc1ccccc1N1CCCCC1)c1ccc2nccnc2c1 | 0.08 |
| O=C(Nc1ccccc1N1CCCCC1)c1cccc(F)c1 | 0.33 |
| O=C(Nc1ccccc1N1CCCC1)c1cc2ccccc2o1 | 0.19 |
| O=C(Nc1ccccc1N1CCCCC1)c1ccc(F)cc1 | 0.41 |
| O=C(Nc1ccccc1Oc1ccccc1)c1cnccn1 | 0.75 |
| O=C(Nc1ccccc1N1CCCCC1)c1cccc([N+](=O)[O-])c1 | 0.3 |
| O=C(CNCC1CCCCC1)Nc1ccccc1N1CCCCC1 | 0.57 |
| CCOC(=O)c1c(N)sc(-c2ccccc2)c1C | 0.8 |
| O=C(CO/N=C/c1ccccc1)N1c2ccccc2Oc2ccccc21 | 0.59 |
| CC1CCN(c2nc3c(c(=O)[nH]c(=O)n3C)n2CC(C)CSc2nnnn2-c2ccccc2)CC1 (stereo unspecified) | 0.73 |
| COC(=O)c1cc2occc2n1Cc1cccc(C)c1 | 0.36 |
| CCc1nc2c(cnn2-c2ccc(Cl)cc2)c(=O)n1-c1ccc(OC)cc1 | 1.12 |
| COc1ccc(Cl)cc1-n1c(C)ccc1C | 0.33 |
| CCCCc1nc(SCCOC)c2c(=O)n(C)c(=O)n(C)c2n1 | 0.46 |
| CCC(=O)Oc1ccc(C(CC)C(CC)c2ccc(OC(=O)CC)cc2)cc1 (stereo unspecified) | 0.53 |
